KDM5B inhibitor = blocks human KDM5B histone demethylase activity; Q9UGL1; KDM5B demethylase, FDH-coupled NADH fluorescence (FDH is formaldehyde dehydrogenase); Potency, µM (titrated, usually from 57.7 µM), most hits filed as inhibitors; 220,000 tested, 2.6% active; AID 1347165; active = well fitted inhibition curve with a large enough effect; inconclusive = small, poorly fitted or top-dose-only effect; inactive = no such curve, though single readings can be large or run the other way; also: nearly all actives have a fitted effect of over 70% in size
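Measured: NADH fluorescence change, 30 min, RT. System: KDM5BΔAP 200 nM final, H3K4me3 peptide, α-KG, Fe(II), ascorbate, NAD⁺ plus FDH, pH 7.5 HEPES. Compounds: titrated, 10 min pre-incubation with enzyme.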
IP6K1 inhibitor = IP6K1 kinase inhibition | Q92551 | IP6K1 kinase, ADP-Glo luminescence, 2 h; active compounds read low | activity change, % (series mostly up to about 58 µM) | 140,000 tested, 0.81% active | AID 1645851; in the data active = activity change below about -25%
Target sequence (Q92551 whole entry, looked up): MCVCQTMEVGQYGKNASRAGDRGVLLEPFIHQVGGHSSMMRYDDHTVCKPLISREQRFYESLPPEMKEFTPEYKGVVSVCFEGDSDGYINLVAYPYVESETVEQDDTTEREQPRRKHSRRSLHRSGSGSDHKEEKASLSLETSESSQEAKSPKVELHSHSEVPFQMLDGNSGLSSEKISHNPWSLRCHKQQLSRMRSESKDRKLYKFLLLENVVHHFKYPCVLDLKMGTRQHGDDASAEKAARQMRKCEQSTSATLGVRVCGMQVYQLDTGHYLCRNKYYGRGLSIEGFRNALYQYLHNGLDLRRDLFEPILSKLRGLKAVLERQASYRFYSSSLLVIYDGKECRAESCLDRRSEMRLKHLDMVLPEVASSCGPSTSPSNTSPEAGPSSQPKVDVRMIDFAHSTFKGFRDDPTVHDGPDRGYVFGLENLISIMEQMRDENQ
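ADP-Glo luminescence measures ADP made by human IP6K1 during a 2 h RT reaction with ATP/IP6 (mix at 1.3 mM/130 uM); top library doses 57.5 and 19.1 uM final.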
Hits are given with their value; . = inactive; ? = inconclusive; / = no result shown; ! = a repeat was not active. A selection: hits, their analogues and other compounds. The true share with any hit is near 2.8%.

SMILES	KDM5B inhibitor	IP6K1 inhibitor
O=C(c1ccc(Cl)cc1)N1CCC(n2cc(-c3ccc(OC(F)F)cc3)[nH]c2=O)CC1	?	.
COc1ccc(C(=O)N2CCC3(CC2)CC(CN2CCOCC2)N(C)C3)cc1F (centres undefined)	/	.
COCC1CN(Cc2ccc(Br)s2)CC12CCNCC2 (centres undefined)	10µM	.
CN1CCC(CNC(=O)c2cc(-c3ccc(F)cc3)cc3ncn(C)c23)CC1=O (centres undefined)	32µM	.
CN(C)c1cccc(C(=O)NC2CCCN(c3cc(-c4ccc(Cl)cc4)[nH]n3)C2)c1 (centres undefined)	?	.
CN(C)c1cccc(C(=O)NCC2CCN(c3cc(-c4ccc(Cl)cc4)[nH]n3)CC2)c1	31.6µM	.
Cc1noc(C)c1-c1cc2c(cc(C)n2C)c(-c2cccc(CO)c2)n1	.	.
CC(=O)N1CCN(c2cc(-c3noc([C@@H]4CCCN4Cc4ccc(C(F)(F)F)cc4)n3)ccn2)CC1	28µM	.
CN1CCC(NC(=O)c2cc(-c3ccccc3Cl)nc3ccccc23)CC1	.	/
COCCNC(=O)c1nc(-c2ccc([S+](C)(=O)[O-])cc2)c2ccccn12	.	.
Cc1ccc(C(=O)NC2CCN(c3ccc4nnc(-c5ccccc5)n4n3)CC2)cc1	/	.
Cn1ncc2c(C(=O)Nc3cccc(Cl)c3)cc(-c3cccc(C(F)(F)F)c3)nc21	/	.
Cc1ccc(CN(Cc2ccco2)C(=O)c2oc3ccc(C)cc3c2C)cc1	?	.
O=C(NCCN1CCOCC1)c1ccc(-c2ccc(N3CCCCCC3)nc2)cc1	28µM	.
COc1cccc(-c2ccc(CN3CCCC(c4nc5ccc(C)cc5c(=O)[nH]4)C3)cc2)c1 (centres undefined)	35µM!	.
COc1ncccc1-c1cc(C(=O)NCC2CCOCC2)c2c(c1)ncn2C	?	.
CN(C)CCNC(=O)c1cc(-c2ccc(F)cc2)cc2ncn(C)c12	28µM	.
C/C(=N/Nc1cccc([N+](=O)[O-])c1)c1ccc(Br)cc1	.	/
Cc1ncsc1CN1CCCCC1c1nc(CCOCC2CC2)no1 (centres undefined)	17.8µM	.
O=C(NCc1ccccn1)c1ccc2nnc(-c3ccc(OC(F)(F)F)cc3)n2c1	/	.
COCCNC(=O)C1CCCCN1Cc1ccc(-c2ccccc2OC)cc1 (centres undefined)	/	.
O=C(Cc1c[nH]c2ncc(-c3ccc(Oc4ccccc4)cc3)cc12)N1CCOCC1	40µM	.
CC(C)c1nc(CNC(=O)c2ccc(NC3CCCCC3)nc2)no1	22µM	.
O=C(NCCc1ccccc1F)c1ccc2nc(-c3cccnc3Cl)oc2c1	/	.
CN1CCC(N2CC[C@H](c3nc4ccc(C#N)cc4[nH]3)C2)CC1	35µM	.
SMILES	KDM5B inhibitor	IP6K1 inhibitor
Cn1nccc1C(=O)N1CCC(Oc2ccc(-c3noc(-c4ccccc4)n3)cc2)C1 (centres undefined)	/	.
CC(=O)c1cccc(NC(=O)c2cccc3ncccc23)c1	.	/
C#CCNC(=O)c1cc(-c2cccc(C(F)(F)F)c2)nc2c1cnn2C	/	.
COc1ccccc1-c1ccc(C(=O)N2CCC(NC(=O)C3CC3)CC2)cc1	/	.
CCOc1ccccc1CN(C)C1CCc2nn(CC3CC3)c(=O)n2CC1 (centres undefined)	.	.
COC[C@@H]1CN(c2cnccn2)C[C@H]1C(=O)N1CCc2ccccc2C1	20µM	.
CCN(CC)C(=O)c1ccc(-n2nc(C)c(-c3ccc(C)cc3)c2NC(C)=O)cc1	.	/
Cc1cccc(-c2nccc3c(=O)cc(N4CCN(C)CC4)oc23)c1	35µM	.
COc1ccc(CCNC(=O)c2cn3cc(-c4cccc(C(F)(F)F)c4)sc3n2)cc1	/	.
COc1ccc(CCNC(=O)C2CCCN(Cc3cccc(-c4ccc(F)cc4F)c3)C2)cc1 (centres undefined)	/	.
OC[C@@H]1CN(Cc2ccco2)C[C@H]1c1ccncc1	.	.
O=C(c1ccc2nccn2c1)N1CCN(c2ccc(F)cc2)CC1	?	.
O=C(Cc1ccccn1)N1CCCC2(CNc3ncccc3[S+](=O)([O-])N2)C1 (centres undefined)	/	.
CC(=O)Nc1cc(-c2cn(C)c(=O)n3cc(COc4ccc(Cl)cc4)nc23)ccn1	?	.
CN(C)C[C@@H]1CN(S(C)(=O)=O)C[C@H]1NC(=O)c1cc2ccccc2[nH]1	31.6µM	.
COc1ccc(-c2cnc(Nc3ccccc3)c3c2CCO3)cn1	39.8µM	.
COc1cccc(-c2cn3cc(C(=O)NCc4cccc(Cl)c4)nc3s2)c1	/	.
COc1cc(F)ccc1-c1nccc2c(=O)cc(N3CCN(C)CC3)oc12	?	.

High-throughput results: PubChem, National Center for Advancing Translational Sciences (NCATS)
